# According to PubChem BioAssay (EPA / NIEHS):
# Results filed as inconclusive are left out. The source made the active and inactive calls. Rule for the calls: active = hit-call score of the fitted dose curve at least 0.9, where 1 is the maximum; inconclusive = response in the unintended direction; inactive = score below 0.9.
# Legend:
# [1] = biological target: human Esterase Plasma (ES), BCHE (gene 590) (UniProt P06276); assay: NVS_ENZ_hES: NovaScreen (NVS) Enzymatic Assay for human Esterase Plasma (ES) (AID 2283157)
# Procedure, shortened: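 Primary single-concentration screen at 25 uM in duplicate, then concentration-response to a 50 uM top dose. Human plasma esterase activity detected colorimetrically after 0.25 h incubation, with DMSO as baseline.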
# [2] = biological target: human Mitogen- and Stress-activated Protein Kinase-1 (Msk1), RPS6KA5 (gene 9252) (UniProt O75582); assay: NVS_ENZ_hMsk1: NovaScreen (NVS) Enzymatic Assay for human Mitogen- and Stress-activated Protein Kinase-1 (Msk1) (AID 2283187)
# Procedure, shortened: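 Chemicals first run in duplicate at 25 uM, with actives followed up in singleton concentration series to 50 uM maximum. Enzyme activity came from substrate/product mobility-shift separation with fluorescence detection after 1 h incubation of the recombinant protein.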
# [3] = biological target: Collagenase 3 (Homo sapiens) (UniProt P45452); assay: NVS_ENZ_hMMP13: NovaScreen (NVS) Enzymatic Assay for human Matrix Metalloproteinase-13 (MMP13) (AID 2283182)
# Procedure, shortened: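 Recombinant MMP13 cleaving fluorescent substrate, cell-free, measured 1 h after dosing. Primary duplicate screen at 25 uM; actives tested in concentration-response up to 50 uM; loss of signal relative to DMSO.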
# [4] = biological target: human Matrix Metalloproteinase-2 (MMP2), MMP2 (gene 4313) (UniProt P08253); assay: NVS_ENZ_hMMP2: NovaScreen (NVS) Enzymatic Assay for human Matrix Metalloproteinase-2 (MMP2) (AID 2283184)
# Procedure, shortened: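 Compounds first screened in duplicate at a single 25 uM, with actives followed up in concentration series. Recombinant human MMP2 cleaves a fluorogenic substrate; fluorescence taken at 1 h, inhibition fitted relative to DMSO.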
# [5] = biological target: human Matrix Metalloproteinase-9 (MMP9), MMP9 (gene 4318) (UniProt P14780); assay: NVS_ENZ_hMMP9: NovaScreen (NVS) Enzymatic Assay for human Matrix Metalloproteinase-9 (MMP9) (AID 2283190);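 note: cell-free recombinant MMP9 protease activity read by fluorescent substrate signal; active means inhibition seen as loss of fluorescence signal versus DMSO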
# Procedure, shortened: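 Screening concentration 25 uM, duplicate wells, then dose series for confirmation. Cell-free enzymatic reaction measured by fluorescence intensity 1 h post-dosing; decreased signal versus DMSO taken as activity.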
# [6] = biological target: human Ephrin type-A Receptor 1 (EphA1), EPHA1 (gene 2041) (UniProt P21709); assay: NVS_ENZ_hEphA1: NovaScreen (NVS) Enzymatic Assay for human Ephrin type-A Receptor 1 (EphA1) (AID 2283158);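 note: activity is signal loss versus DMSO meaning EphA1 kinase inhibition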
# Procedure, shortened: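 Recombinant kinase, fluorescent substrate, mobility-shift separation, fluorescence read at 1 h. Single-point duplicates at 25 uM; hits (e.g., ≥30% inhibition) run singleton concentration-response, max 50 uM. DMSO = negative control/baseline.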
# [7] = biological target: human Elastase, ELANE (gene 1991) (UniProt P08246); assay: NVS_ENZ_hElastase: NovaScreen (NVS) Enzymatic Assay for human Elastase (AID 2283153)
# Procedure, shortened: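 Concentration-response to 50 uM max, run singly for chemicals passing a threshold (e.g., 30% inhibition) in a duplicate 25 uM single-point screen. Neutrophil-derived human elastase, absorbance read-out of enzyme activity at 1.5 h; DMSO baseline.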
# [8] = biological target: human Insulin Receptor (InsR), INSR (gene 3643) (UniProt P06213); assay: NVS_ENZ_hInsR: NovaScreen (NVS) Enzymatic Assay for human Insulin Receptor (InsR) (AID 2283168)
# Procedure, shortened: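 Cell-free enzyme assay read 1 h post-dose by fluorescence after substrate/product mobility-shift separation. Duplicate 25 uM primary screen, then singleton concentration-response up to 50 uM for compounds passing threshold; loss of signal vs DMSO.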
# [9] = biological target: human LYN Proto-Oncogene, Src family Tyrosine Kinase (LynA), LYN (gene 4067) (UniProt P07948); assay: NVS_ENZ_hLynA: NovaScreen (NVS) Enzymatic Assay for human LYN Proto-Oncogene, Src family Tyrosine Kinase (LynA) (AID 2283173)
# Procedure, shortened: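 Recombinant kinase with fluorescent substrate; product separated from substrate by electrophoretic mobility shift and read 1 h after dosing. Duplicate screen at 25 uM, then concentration-response up to 50 uM; activity scored as signal loss against DMSO.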
# [10] = biological target: cAMP-dependent protein kinase catalytic subunit alpha (Homo sapiens) (UniProt P17612); assay: NVS_ENZ_hPKA: NovaScreen (NVS) Enzymatic Assay for human Protein Kinase A (PKA) (AID 2283192)
# Procedure, shortened: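 Cell-free kinase activity read by fluorescence after mobility-shift separation of substrate and product, 1 h post-dosing. Single-concentration duplicate screen (25 uM) preceded singleton concentration series (top 50 uM); loss of signal versus DMSO.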
# [11] = biological target: human Dual Specificity Protein Phosphatase 3 (DUSP3), DUSP3 (gene 1845) (UniProt P51452); assay: NVS_ENZ_hDUSP3: NovaScreen (NVS) Enzymatic Assay for human Dual Specificity Protein Phosphatase 3 (DUSP3) (AID 2283152);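 note: phosphatase activity of recombinant human DUSP3 on a fluorogenic substrate without cells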
# Procedure, shortened: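 Cell-free fluorescence-intensity enzyme activity assay with recombinant protein and substrate; loss of signal fitted relative to DMSO baseline. Primary screen in duplicate at 25 uM, actives then run in concentration series; measured 0 h after dosing.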
# [12] = biological target: human Matrix Metalloproteinase-3 (MMP3), MMP3 (gene 4314) (UniProt P08254); assay: NVS_ENZ_hMMP3: NovaScreen (NVS) Enzymatic Assay for human Matrix Metalloproteinase-3 (MMP3) (AID 2283185)
# Procedure, shortened: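 Fluorescent substrate turnover by recombinant MMP3 read after 1 h, signal loss scored against DMSO. Compounds first run in duplicate at 25 uM single dose, then actives confirmed by concentration series.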
# [13] = biological target: human Phosphodiesterase 4A1 (PDE4A1), PDE4A (gene 5141) (UniProt P27815); assay: NVS_ENZ_hPDE4A1: NovaScreen (NVS) Enzymatic Assay for human Phosphodiesterase 4A1 (PDE4A1) (AID 2283191)
# Procedure, shortened: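 Fluorescent substrate turnover by recombinant PDE4A1 read after 1 h by mobility-shift separation. Primary duplicate screen at 25 uM; hits retested in concentration series with a 50 uM maximum, relative to DMSO.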
# [14] = biological target: Histone deacetylase 3 (Homo sapiens) (UniProt O15379); assay: NVS_ENZ_hHDAC3: NovaScreen (NVS) Enzymatic Assay for human Histone Deacetylase 3 (HDAC3) (AID 2283163)
# Procedure, shortened: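 Cell-free enzyme format: loss of fluorescent product after mobility-shift separation, 1 h incubation, recombinant human HDAC3. Single 25 uM duplicate screen first, then concentration series to a 50 uM top for hits; DMSO as baseline.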
# [15] = biological target: human MAP Kinase-Activated Protein Kinase 2 (MAPKAPK2), MAPKAPK2 (gene 9261) (UniProt P49137); assay: NVS_ENZ_hMAPKAPK2: NovaScreen (NVS) Enzymatic Assay for human MAP Kinase-Activated Protein Kinase 2 (MAPKAPK2) (AID 2283178)
# Procedure, shortened: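 Chemicals screened in duplicate at 25 uM, then to 50 uM top concentration in concentration-response, against recombinant human MAPKAPK2; substrate conversion read 1 hr post-dosing by fluorescence after electrophoretic mobility-shift separation, loss-of-signal relative to DMSO.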
# [16] = biological target: human Matrix Metalloproteinase-7 (MMP7), MMP7 (gene 4316) (UniProt P09237); assay: NVS_ENZ_hMMP7: NovaScreen (NVS) Enzymatic Assay for human Matrix Metalloproteinase-7 (MMP7) (AID 2283183)
# Procedure, shortened: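 Compounds first tested at 25 uM in duplicate, then at up to 50 uM in concentration series if active. Protease activity measured by fluorescence intensity 1 h after dosing, with fitting relative to DMSO.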
# [17] = biological target: Mitogen-activated protein kinase 3 (Homo sapiens) (UniProt P27361); assay: NVS_ENZ_hMAPK3: NovaScreen (NVS) Enzymatic Assay for human Mitogen-Activated Protein Kinase 3 (MAPK 3) (AID 2283177)
# Procedure, shortened: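 Chemicals were first tested in duplicate at 25 uM, with hits re-run as concentration series (max 50 uM). Recombinant enzyme activity, measured 1 h post-dose in a cell-free format, was read by fluorescence/mobility shift relative to DMSO.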
# [18] = biological target: human Janus Kinase 2 (Jak2), JAK2 (gene 3717) (UniProt O60674); assay: NVS_ENZ_hJak2: NovaScreen (NVS) Enzymatic Assay for human Janus Kinase 2 (Jak2) (AID 2283169)
# Procedure, shortened: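 Single-point duplicate screen at 25 uM, with hits run in concentration series to a 50 uM top dose. Substrate-product separation by mobility shift with fluorescence detection, 1 h post-dosing; DMSO baseline.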
# Chain of human Dual Specificity Protein Phosphatase 3 (DUSP3), DUSP3 (gene 1845) (P51452 whole entry, looked up): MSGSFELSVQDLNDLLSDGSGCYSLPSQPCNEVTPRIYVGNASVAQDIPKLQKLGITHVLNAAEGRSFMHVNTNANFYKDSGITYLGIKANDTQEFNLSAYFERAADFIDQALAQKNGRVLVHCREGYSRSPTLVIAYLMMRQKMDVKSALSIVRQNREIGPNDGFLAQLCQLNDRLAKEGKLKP
# Chain of human Phosphodiesterase 4A1 (PDE4A1), PDE4A (gene 5141) (P27815 whole entry, looked up): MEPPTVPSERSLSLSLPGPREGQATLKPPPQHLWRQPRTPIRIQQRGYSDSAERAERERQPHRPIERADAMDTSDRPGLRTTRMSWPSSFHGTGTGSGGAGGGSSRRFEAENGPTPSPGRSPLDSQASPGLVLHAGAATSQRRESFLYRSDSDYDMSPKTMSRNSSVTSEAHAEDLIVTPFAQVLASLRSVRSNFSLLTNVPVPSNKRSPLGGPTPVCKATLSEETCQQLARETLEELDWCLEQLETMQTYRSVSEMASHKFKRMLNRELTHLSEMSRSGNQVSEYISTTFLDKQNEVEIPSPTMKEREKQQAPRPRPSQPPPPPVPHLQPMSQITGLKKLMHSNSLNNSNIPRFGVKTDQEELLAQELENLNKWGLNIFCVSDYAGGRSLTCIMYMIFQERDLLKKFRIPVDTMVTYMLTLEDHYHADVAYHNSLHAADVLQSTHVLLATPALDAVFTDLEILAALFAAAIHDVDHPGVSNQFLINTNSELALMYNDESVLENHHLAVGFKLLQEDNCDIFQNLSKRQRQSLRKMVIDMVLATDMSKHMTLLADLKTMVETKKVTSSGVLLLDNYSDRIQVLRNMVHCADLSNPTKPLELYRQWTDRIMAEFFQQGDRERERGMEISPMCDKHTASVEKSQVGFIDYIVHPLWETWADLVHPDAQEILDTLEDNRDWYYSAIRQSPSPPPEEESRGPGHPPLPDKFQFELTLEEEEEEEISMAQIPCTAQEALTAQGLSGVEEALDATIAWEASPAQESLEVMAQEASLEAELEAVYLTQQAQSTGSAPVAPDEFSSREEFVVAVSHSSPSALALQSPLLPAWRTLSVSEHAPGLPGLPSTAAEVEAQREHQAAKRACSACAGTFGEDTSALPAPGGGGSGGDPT
# Chain of human Elastase, ELANE (gene 1991) (P08246 whole entry, looked up): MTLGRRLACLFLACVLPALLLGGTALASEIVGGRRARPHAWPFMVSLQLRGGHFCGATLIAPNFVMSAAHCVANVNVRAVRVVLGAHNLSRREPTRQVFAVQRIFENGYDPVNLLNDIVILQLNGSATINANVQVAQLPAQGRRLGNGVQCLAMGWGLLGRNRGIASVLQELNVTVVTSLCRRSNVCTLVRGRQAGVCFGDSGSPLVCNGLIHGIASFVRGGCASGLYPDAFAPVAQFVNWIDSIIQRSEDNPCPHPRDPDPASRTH
# Chain of human Matrix Metalloproteinase-2 (MMP2), MMP2 (gene 4313) (P08253 whole entry, looked up): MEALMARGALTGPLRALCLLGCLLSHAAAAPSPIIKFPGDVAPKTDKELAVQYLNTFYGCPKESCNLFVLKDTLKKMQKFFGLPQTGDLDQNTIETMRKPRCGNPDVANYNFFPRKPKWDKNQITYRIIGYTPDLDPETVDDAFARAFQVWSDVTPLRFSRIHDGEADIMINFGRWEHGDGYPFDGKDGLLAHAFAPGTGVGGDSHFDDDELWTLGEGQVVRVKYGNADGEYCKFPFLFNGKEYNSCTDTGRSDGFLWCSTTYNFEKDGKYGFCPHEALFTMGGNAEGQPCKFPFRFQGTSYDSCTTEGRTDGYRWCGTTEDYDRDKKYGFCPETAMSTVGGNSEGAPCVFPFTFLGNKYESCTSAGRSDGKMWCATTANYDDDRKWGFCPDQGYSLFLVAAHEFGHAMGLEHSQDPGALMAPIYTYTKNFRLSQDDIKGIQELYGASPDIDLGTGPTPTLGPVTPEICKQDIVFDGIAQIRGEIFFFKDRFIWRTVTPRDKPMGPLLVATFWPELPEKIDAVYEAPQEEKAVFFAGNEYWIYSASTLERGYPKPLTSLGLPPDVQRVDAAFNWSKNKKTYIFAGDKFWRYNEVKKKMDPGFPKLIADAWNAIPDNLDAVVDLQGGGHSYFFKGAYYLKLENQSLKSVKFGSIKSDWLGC
# Chain of human Matrix Metalloproteinase-7 (MMP7), MMP7 (gene 4316) (P09237 whole entry, looked up): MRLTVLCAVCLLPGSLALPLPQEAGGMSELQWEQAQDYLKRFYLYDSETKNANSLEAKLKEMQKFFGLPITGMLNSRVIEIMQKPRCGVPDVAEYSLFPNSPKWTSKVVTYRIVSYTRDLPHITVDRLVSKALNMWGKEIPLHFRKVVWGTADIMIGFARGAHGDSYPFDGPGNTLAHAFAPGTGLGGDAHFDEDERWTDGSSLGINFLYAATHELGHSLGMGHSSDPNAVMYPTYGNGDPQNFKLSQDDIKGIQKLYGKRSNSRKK
# Chain of human Ephrin type-A Receptor 1 (EphA1), EPHA1 (gene 2041) (P21709 whole entry, looked up): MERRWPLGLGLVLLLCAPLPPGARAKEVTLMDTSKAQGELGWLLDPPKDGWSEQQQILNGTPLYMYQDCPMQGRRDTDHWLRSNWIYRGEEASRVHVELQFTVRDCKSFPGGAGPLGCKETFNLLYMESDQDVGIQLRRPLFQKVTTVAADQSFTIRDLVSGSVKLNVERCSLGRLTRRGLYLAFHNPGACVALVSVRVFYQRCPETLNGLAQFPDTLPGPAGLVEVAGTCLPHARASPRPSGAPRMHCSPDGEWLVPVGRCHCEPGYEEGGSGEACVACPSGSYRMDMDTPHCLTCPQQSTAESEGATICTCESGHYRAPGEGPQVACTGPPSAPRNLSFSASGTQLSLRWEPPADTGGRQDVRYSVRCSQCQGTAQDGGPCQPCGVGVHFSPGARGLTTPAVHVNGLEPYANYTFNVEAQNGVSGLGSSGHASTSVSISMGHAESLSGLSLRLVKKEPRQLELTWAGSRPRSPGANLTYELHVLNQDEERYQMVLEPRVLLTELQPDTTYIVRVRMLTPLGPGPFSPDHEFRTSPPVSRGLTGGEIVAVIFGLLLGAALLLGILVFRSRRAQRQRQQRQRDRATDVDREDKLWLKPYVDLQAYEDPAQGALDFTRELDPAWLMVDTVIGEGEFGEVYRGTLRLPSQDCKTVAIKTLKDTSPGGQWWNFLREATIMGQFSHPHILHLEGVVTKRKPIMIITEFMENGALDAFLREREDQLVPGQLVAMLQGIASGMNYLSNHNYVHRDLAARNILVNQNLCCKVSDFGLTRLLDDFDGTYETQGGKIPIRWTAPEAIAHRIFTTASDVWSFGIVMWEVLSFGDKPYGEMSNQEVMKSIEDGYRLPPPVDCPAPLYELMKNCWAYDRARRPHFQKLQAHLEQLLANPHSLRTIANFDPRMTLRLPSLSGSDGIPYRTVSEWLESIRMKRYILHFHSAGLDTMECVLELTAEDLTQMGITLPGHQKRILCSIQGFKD
# Chain of human Esterase Plasma (ES), BCHE (gene 590) (P06276 whole entry, looked up): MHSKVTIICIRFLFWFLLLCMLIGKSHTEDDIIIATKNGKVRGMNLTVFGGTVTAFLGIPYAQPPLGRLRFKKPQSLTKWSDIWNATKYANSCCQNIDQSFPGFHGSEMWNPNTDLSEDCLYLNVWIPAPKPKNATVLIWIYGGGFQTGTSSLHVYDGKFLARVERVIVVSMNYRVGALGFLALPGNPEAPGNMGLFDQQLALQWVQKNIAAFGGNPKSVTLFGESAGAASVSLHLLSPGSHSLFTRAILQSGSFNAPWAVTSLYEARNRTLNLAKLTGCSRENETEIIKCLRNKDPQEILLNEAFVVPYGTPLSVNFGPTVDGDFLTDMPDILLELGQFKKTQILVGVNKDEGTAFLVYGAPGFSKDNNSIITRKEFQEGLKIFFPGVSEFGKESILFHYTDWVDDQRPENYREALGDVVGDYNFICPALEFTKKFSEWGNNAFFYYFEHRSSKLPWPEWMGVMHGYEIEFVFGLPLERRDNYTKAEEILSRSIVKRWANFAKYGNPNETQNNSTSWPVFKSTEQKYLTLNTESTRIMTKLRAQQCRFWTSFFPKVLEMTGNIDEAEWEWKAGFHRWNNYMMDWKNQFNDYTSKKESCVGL
# Chain of human Matrix Metalloproteinase-3 (MMP3), MMP3 (gene 4314) (P08254 whole entry, looked up): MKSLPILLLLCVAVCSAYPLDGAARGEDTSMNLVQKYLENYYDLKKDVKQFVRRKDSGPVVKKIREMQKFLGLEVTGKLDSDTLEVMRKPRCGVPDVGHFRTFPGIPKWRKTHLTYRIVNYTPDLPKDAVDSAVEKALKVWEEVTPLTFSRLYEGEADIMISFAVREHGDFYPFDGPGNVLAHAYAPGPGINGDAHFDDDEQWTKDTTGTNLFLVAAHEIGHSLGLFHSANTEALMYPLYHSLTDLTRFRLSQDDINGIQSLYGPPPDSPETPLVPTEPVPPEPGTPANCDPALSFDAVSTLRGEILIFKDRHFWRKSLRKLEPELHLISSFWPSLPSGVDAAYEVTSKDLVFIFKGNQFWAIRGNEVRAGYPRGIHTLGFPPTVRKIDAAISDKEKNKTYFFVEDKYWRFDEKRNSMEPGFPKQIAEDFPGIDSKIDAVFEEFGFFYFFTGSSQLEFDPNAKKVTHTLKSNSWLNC
# Chain of Histone deacetylase 3 (Homo sapiens) (O15379 whole entry, looked up): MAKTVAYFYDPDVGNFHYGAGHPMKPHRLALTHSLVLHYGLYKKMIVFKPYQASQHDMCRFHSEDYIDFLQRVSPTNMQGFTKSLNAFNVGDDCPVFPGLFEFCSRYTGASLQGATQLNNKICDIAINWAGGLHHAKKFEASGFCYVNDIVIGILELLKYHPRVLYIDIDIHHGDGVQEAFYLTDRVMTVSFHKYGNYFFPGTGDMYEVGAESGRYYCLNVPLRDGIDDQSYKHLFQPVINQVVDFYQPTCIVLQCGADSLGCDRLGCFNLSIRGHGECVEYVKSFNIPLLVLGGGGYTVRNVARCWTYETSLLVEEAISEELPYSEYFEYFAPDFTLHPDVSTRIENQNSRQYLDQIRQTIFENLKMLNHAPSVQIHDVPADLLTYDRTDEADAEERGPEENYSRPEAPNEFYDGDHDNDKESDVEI
smiles,measurement,setting,value
CN(C)C(=O)NC1(c2ccccc2)CCN(CC[C@@]2(c3ccc(F)c(F)c3)CN(C(=O)c3ccccc3)CCO2)CC1,AC50,[1],19.1 µM (active)
same,outcome,[2],inactive
Cn1cnc2c1c(=O)[nH]c(=O)n2C,outcome,[1],inactive
same,outcome,[3],inactive
same,outcome,[4],inactive
same,outcome,[5],inactive
O=C(NS(=O)(=O)/C=C/c1cccs1)c1ccc(F)cc1Br,outcome,[6],inactive
CCCCC(CC)COC(=O)CCCCCCCC(=O)OCC(CC)CCCC (stereo not drawn),AC50,[7],6.97 µM (active)
same,outcome,[8],inactive
CSc1ccc(Oc2ccc(S(N)(=O)=O)cc2CN(C)C)cc1C,AC50,[1],0.108 µM (active)
same,AC50,[4],9.97 µM (active)
O=C(N[C@@H](c1ccccc1)[C@@H]1CCCCN1)c1cccc(C(F)(F)F)c1Cl,AC50,[1],20.8 µM (active)
same,outcome,[9],inactive
same,outcome,[10],inactive
CCCCCCCCCCCCCCOS(=O)(=O)O,AC50,[11],8.15 µM (active)
same,AC50,[7],25.4 µM (active)
same,AC50,[12],26 µM (active)
same,AC50,[13],18.6 µM (active)
O=C1c2c(O)cccc2Cc2cccc(O)c21,AC50,[7],4.55 µM (active)
same,outcome,[14],inactive
same,outcome,[15],inactive
same,AC50,[3],0.671 µM (active)
same,AC50,[16],20.3 µM (active)
same,AC50,[4],10.2 µM (active)
same,AC50,[12],8.87 µM (active)
Cc1cc(Cc2ccc(N)c(C)c2)ccc1N,outcome,[7],inactive
same,outcome,[4],inactive
Cc1ccc(-c2cc(C(F)(F)F)nn2-c2ccc(S(N)(=O)=O)cc2)cc1,outcome,[1],inactive
same,outcome,[16],inactive
same,outcome,[4],inactive
CN(C)CCCN1c2ccccc2Sc2ccc(Cl)cc21,AC50,[11],10.7 µM (active)
same,AC50,[1],7.76 µM (active)
same,outcome,[6],inactive
CCCCCCCCCC[N+](C)(C)[O-],outcome,[6],inactive
Cc1c(C)c2c(c(C)c1O)CCC(C)(COc1ccc(CC3SC(=O)NC3=O)cc1)O2 (stereo not drawn),outcome,[11],inactive
same,outcome,[1],inactive
CN(C)CCCN(C)CCCN(C)C,AC50,[1],31.8 µM (active)
same,outcome,[16],inactive
same,outcome,[13],inactive
CS(=O)(=O)c1ccc([C@@H](C[C@H]2CCC(=O)C2)C(=O)Nc2cnccn2)cc1Cl,outcome,[6],inactive
same,outcome,[17],inactive
CCC(C)N(C)C(=O)c1cc2ccccc2c(-c2ccccc2Cl)n1 (stereo not drawn),AC50,[1],9.91 µM (active)
COc1ccc(OC(F)(F)F)cc1CN[C@H]1CCCN[C@H]1c1ccccc1,AC50,[1],1.47 µM (active)
same,outcome,[18],inactive
same,outcome,[2],inactive
same,outcome,[13],inactive
same,outcome,[10],inactive
CCCCc1nc2cccnc2n1Cc1ccc(-c2ccccc2-c2nnn[nH]2)cc1,outcome,[6],inactive
same,AC50,[14],17.2 µM (active)
same,outcome,[17],inactive
same,AC50,[3],24.1 µM (active)
same,AC50,[12],22.9 µM (active)
same,AC50,[13],11.6 µM (active)
CCc1cc(C2=C(C(=O)O)N(c3ccccc3C(F)(F)F)S(=O)(=O)c3ccccc32)cc2c1OCO2,AC50,[7],8.94 µM (active)
same,AC50,[3],29.6 µM (active)
same,outcome,[16],inactive
same,AC50,[12],25 µM (active)
same,outcome,[13],inactive
